Results published in PubChem BioAssay (Tox21).
Values joined by “and” are separate entries in the source; they are usually repeats but may differ in a detail not shown here. Identical values can stand only once. Records with an inconclusive call do not appear. Some compounds were tested as several samples or in several runs, with calls that do not always agree. Active and inactive are the calls of the source. Unless noted, calls come from the whole dose curve; as a rule, active = well fitted curve in the direction sought with a large enough effect in the repeat runs; inconclusive = weak or mixed curves; inactive = no such curve, though single readings can be large; an effect the other way counts as inactive or inconclusive.

Legend:
[1] = qHTS assay to identify small molecule agonists of the progesterone receptor (PR) signaling pathway - cell viability counter screen (AID 1346799; calls by dose curve; note: nearly all actives have a fitted effect of over 45% in size)
Procedure, shortened: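 Cells (PR-UAS-bla HEK293T) are plated at 3,000/well in 2% charcoal-stripped FBS medium, rested 6 hr, dosed and incubated 16 hr at 37C. CellTiter-Glo is then added and luminescence measured after 30 min at room temperature.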

[2] = qHTS assay to identify small molecule antagonists of the TGF-beta/Smad signaling pathway - cell viability counter screen (AID 1346824); note: nearly all actives have a fitted effect of over 50% in size
Procedure, shortened: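 SBE-bla HEK 293T cells, incubated overnight, then compound plus 0.25 ng/mL TGF-beta1 (stock added) for 5 hr at 37 C. Viability was read in the same wells by CellTiter-Glo luminescence after 30 min at room temperature.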

[3] = qHTS assay to identify small molecule agonists of the TGF-beta/Smad signaling pathway - cell viability counter screen (AID 1346829); note: top concentration of the series differs between compounds; nearly all actives have a fitted effect of over 45% in size
Procedure, shortened: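 Here the cytotoxicity of library compounds is measured in SBE-bla HEK 293T cells treated for 5 hr, using CellTiter-Glo added to wells already read for the beta-lactamase reporter.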

[4] = qHTS assay to identify small molecule agonists of the TGF-beta/Smad signaling pathway (AID 1346859; active = well fitted activation curve with a large enough effect in the signal ratio in the repeat runs, not every such curve was filed as active; the % refers to the signal ratio; note: series mostly up to about 77 µM)
Procedure, shortened: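 Reporter line: HEK 293T with stably integrated SBE-controlled beta-lactamase. Compound exposure lasts 5 hr at 37 C and 5% CO2; substrate loading follows for 2 hr at room temperature, with emission read at 460 and 530 nm.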

[5] = Human pregnane X receptor (PXR) small molecule agonists, qHTS cell viability counter screen (AID 1346977); note: nearly all actives have a fitted effect of over 50% in size; note: potency is the fitted concentration of half-maximal effect
Procedure, shortened: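 Cytotoxicity counter screen run in the same wells as the PXR luciferase assay, using PXR-Luc HepG2 cells in charcoal-stripped serum medium. Viability: CellTiter-Fluor fluorescence after 24hr compound treatment.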

[6] = Caspase-3/7 induction in HepG2 cells by small molecules, qHTS assay (AID 1346978); note: nearly all actives have a fitted effect of over 15% in size
Procedure, shortened: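 Wild-type HepG2 cells, 2,000/well, settled 5 hr at 37 C and 5% CO2, then compound-treated for 17 hr; caspase-3/7 activity read by luminescent Caspase-Glo 3/7 after 30 min at room temperature.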

[7] = Caspase-3/7 induction in CHO-K1 cells by small molecules, qHTS cell viability counter screen (AID 1346979); note: nearly all actives have a fitted effect of over 35% in size; note: potency is the fitted concentration of half-maximal effect
Procedure, shortened: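 Cytotoxicity counter screen run in parallel with the caspase-3/7 assay: CHO-K1 cells, 16hr compound treatment at 37C, then CellTiter-Fluor for 1hr before fluorescence reading.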

[8] = Caspase-3/7 induction in CHO-K1 cells by small molecules, qHTS assay (AID 1346980); note: nearly all actives have a fitted effect of over 15% in size
Procedure, shortened: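 Wild-type CHO-K1 cells exposed to compounds for 17hr at 37 C, 5% CO2. Caspase-3/7 activity then measured by Caspase-Glo 3/7 luminescence after 30min at room temperature.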

[9] = Caspase-3/7 induction in HepG2 cells by small molecules, qHTS cell viability counter screen (AID 1346981); note: nearly all actives have a fitted effect of over 30% in size; note: potency is the fitted concentration of half-maximal effect
Procedure, shortened: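 Cell viability is measured as a cytotoxicity counter screen alongside the Caspase-Glo 3/7 readout in identical wells. Wild-type HepG2 cells are treated with test compounds for 16 hr at 37 C before CellTiter-Fluor addition and a 1-hr incubation.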

[10] = target: Acetylcholinesterase (Homo sapiens) (UniProt P22303); assay: Acetylcholinesterase (AChE) small molecule antagonists: colormetric cell-based qHTS assay (AID 1347395; calls by dose curve; note: nearly all actives have a fitted effect of over 30% in size; note: potency is the fitted concentration of half-maximal effect)
Acetylcholinesterase (Homo sapiens), sequence (P22303 whole entry, looked up): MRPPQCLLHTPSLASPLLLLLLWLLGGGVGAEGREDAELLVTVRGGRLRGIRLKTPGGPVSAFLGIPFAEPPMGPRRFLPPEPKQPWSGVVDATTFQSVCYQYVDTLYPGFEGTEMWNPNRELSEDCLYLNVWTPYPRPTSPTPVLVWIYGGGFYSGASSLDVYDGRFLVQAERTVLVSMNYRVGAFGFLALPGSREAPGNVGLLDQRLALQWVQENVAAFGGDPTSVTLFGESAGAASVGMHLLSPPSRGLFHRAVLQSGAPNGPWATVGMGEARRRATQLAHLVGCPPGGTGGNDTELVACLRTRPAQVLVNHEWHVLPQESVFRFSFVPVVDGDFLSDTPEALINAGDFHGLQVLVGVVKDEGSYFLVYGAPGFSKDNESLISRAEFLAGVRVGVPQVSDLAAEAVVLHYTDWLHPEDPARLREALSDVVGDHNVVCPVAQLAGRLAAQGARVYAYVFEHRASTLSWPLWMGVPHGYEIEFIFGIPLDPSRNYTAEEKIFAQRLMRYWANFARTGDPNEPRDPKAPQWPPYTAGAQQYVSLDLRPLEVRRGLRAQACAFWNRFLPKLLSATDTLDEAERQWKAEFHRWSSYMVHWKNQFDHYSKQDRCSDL
Procedure, shortened: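 Cells (SH-SY5Y, 2,000 per well) are seeded and left overnight at 37 C. Compound is added for 30 min, then DTNB and acetylthiocholine for a further 90 min at 37 C before absorbance-based thiocholine detection.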

[11] = target: Acetylcholinesterase (Homo sapiens) (UniProt P22303); assay: Acetylcholinesterase (AChE) small molecule antagonists: enzyme-based qHTS assay (AID 1347397; calls by dose curve; note: nearly all actives have a fitted effect of over 55% in size); settings: Potency: AChE enzyme activity inhibition
Procedure, shortened: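 Colorimetric DTNB read-out of thiocholine released from acetylthiocholine by recombinant human AChE (50 mU/mL as dispensed). Compounds were preincubated 30 min at RT before substrate/DTNB addition, with a 10 min RT reaction.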

[12] = target: Acetylcholinesterase (Homo sapiens) (UniProt P22303); assay: Acetylcholinesterase (AChE) small molecule antagonists: fluorescence cell-based qHTS assay (AID 1347398; calls by dose curve; note: nearly all actives have a fitted effect of over 50% in size; note: potency is the fitted concentration of half-maximal effect); settings: Potency: AChE activity
Procedure, shortened: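 SH-SY5Y, 2,000 cells/well, attached overnight; cmpd 30 min 37 C; acetylthiocholine/Thiolite Green cocktail 40 min RT; fluorescence Ex/Em 490/520 nm.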

[13] = target: Acetylcholinesterase (Homo sapiens) (UniProt P22303); assay: Acetylcholinesterase (AChE) small molecule antagonists: enzyme-based qHTS assay with human liver microsomes (AID 1347399; calls by dose curve; note: nearly all actives have a fitted effect of over 60% in size); settings: Potency: qHTS inhibition
Procedure, shortened: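 Recombinant human AChE (50 mU/mL in the enzyme mix) and human liver microsomes (0.25 mg/mL final) were preincubated with compound and NADPH (0.25 mg/mL final) for 30 min at 37 C. Acetylthiocholine/DTNB was then added; thiocholine was read colorimetrically after 10 min at room temperature.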

[14] = target: Cytochrome P450 2D6 (Homo sapiens) (UniProt P10635); assay: Cytochrome P450 Family 2 Subfamily D Member 6 (CYP2D6) small molecule antagonists: luciferase reporter qHTS assay (AID 1671196); note: nearly all actives have a fitted effect of over 50% in size; note: potency is the fitted concentration of half-maximal effect
Cytochrome P450 2D6 (Homo sapiens), sequence (P10635 whole entry, looked up): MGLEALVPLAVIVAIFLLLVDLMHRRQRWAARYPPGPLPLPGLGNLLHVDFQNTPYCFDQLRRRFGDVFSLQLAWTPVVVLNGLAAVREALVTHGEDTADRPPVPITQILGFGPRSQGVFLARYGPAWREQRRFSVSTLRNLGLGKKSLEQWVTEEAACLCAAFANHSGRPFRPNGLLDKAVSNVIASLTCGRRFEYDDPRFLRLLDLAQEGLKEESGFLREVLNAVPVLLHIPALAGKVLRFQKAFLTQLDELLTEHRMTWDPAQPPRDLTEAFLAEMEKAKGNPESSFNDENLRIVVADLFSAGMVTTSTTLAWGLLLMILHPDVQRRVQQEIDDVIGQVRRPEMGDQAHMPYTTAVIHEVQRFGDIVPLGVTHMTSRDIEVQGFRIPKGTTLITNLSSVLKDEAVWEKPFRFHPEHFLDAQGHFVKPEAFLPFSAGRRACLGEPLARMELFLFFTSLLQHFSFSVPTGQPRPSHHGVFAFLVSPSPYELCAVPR
Procedure, shortened: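 Enzyme and proluciferin substrate were first combined with test chemical for 10 min at room temperature. Adding NADPH regeneration solution started a 1 h reaction, stopped with luciferin detection reagent and read by luminescence 20 min later.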

[15] = target: Thyrotropin-releasing hormone receptor (Homo sapiens) (UniProt P34981); assay: qHTS assay to identify small molecule antagonists of the thyrotropin-releasing hormone receptor (TRHR) signaling pathway (AID 1346877; active = well fitted inhibition curve with a large enough effect in the repeat runs, not every such curve was filed as active; note: series mostly up to about 51 µM)
Thyrotropin-releasing hormone receptor (Homo sapiens), sequence (P34981 whole entry, looked up): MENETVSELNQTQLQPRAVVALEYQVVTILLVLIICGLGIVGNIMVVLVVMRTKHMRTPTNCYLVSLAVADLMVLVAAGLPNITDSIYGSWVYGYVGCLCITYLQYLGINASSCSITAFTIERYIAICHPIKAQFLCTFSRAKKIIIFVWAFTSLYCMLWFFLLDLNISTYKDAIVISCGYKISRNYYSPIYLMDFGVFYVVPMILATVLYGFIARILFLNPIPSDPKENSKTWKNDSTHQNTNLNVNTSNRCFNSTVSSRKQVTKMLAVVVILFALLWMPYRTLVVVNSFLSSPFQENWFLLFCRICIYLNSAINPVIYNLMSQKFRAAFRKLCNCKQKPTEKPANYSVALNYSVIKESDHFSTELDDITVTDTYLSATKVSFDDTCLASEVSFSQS
Procedure, shortened: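 Antagonism is measured as suppression of the calcium response to 1 nM TRH in TRHR-HEK293 cells that have been dye-loaded for 2 h at 37 °C after overnight plating. Each compound is tested at 15 concentrations in triplicate.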

[16] = target: Thyrotropin-releasing hormone receptor (Homo sapiens) (UniProt P34981); assay: qHTS assay to identify small molecule agonists of the thyrotropin-releasing hormone receptor (TRHR) signaling pathway (AID 1346891; calls by dose curve; note: potency is the fitted concentration of half-maximal effect;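 for activation: HEK293 cells expressing TRHR with calcium dye readout; series mostly up to about 58 µM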)
Procedure, shortened: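 Cells: TRHR-Hek293, seeded and incubated 18 h. Dye loading: 2 h at 37 °C. Compound added from DMSO stock by pin tool. Read-out: kinetic calcium fluorescence over 3 min.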

[17] = target: Nuclear receptor subfamily 1 group I member 2 (Homo sapiens) (UniProt O75469); assay: Human pregnane X receptor (PXR) small molecule agonists, qHTS assay (AID 1346982); note: nearly all actives have a fitted effect of over 35% in size; note: potency is the fitted concentration of half-maximal effect
Nuclear receptor subfamily 1 group I member 2 (Homo sapiens), sequence (O75469 whole entry, looked up): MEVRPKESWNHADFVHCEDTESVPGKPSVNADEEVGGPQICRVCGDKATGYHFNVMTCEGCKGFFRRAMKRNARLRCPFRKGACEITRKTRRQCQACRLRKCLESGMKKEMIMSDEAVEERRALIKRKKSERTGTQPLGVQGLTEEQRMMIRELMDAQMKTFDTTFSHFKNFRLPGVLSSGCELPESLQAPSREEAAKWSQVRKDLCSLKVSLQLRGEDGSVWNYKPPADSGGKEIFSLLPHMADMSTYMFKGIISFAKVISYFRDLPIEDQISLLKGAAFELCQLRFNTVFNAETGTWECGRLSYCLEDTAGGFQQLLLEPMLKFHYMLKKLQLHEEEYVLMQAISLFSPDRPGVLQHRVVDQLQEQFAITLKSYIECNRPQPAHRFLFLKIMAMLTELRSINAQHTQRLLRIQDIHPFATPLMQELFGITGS
Procedure, shortened: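 Cells: HepG2 stably carrying PXR-Luc. Medium held 5% charcoal-stripped FBS. Compounds in DMSO added after 5 hr plating, incubated 24 hr, then luminescence quantified with ONE-Glo.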

Measured: Potency

COCCl
35.7 µM (active) and inactive: [9]
39.8 µM (active) and inactive: [5]
20.1 µM (active) and inactive: [7]
not listed: [15] | [16] | [17]
inactive: all other assays above

c1ccc2c(c1)oc1ccccc12
not listed: [9] | [11]
inactive: all other assays above

CCCCN(CC)C(=O)SCCC
not listed: [2] | [9]
inactive: all other assays above

CC(C#N)CCC#N (configuration not stated)
35.2 µM (active) and inactive: [12]
not listed: [9]
inactive: all other assays above

O=NN1CCCC1
13.2 µM (active) and inactive: [10]
not listed: [2] | [9] | [15] | [16] | [17]
inactive: all other assays above

CCOP(=S)(OCC)SCCSCC
20.6 µM (active) and inactive: [14]
not listed: [2] | [10] | [17]
inactive: all other assays above

C=CCO
inactive and 8.71 µM (active): [16]
not listed: [9] | [11]
inactive: all other assays above

CCc1cccc(C)c1N(C(=O)CCl)C(C)COC (configuration not stated)
active: [17] 2.89 µM and 3.06 µM
not listed: [2] | [11]
inactive: all other assays above

Oc1ccccc1Cl
not listed: [11] | [17]
inactive: all other assays above

CCNc1nc(NC(C)(C)C)nc(SC)n1
active: [17] 30.2 µM and 48.6 µM
not listed: [9]
inactive: all other assays above

CN(N=O)c1ccccc1
not listed: [9] | [11]
inactive: all other assays above
